Source: article PMC7862700, “An all-to-all approach to the identification of sequence-specific readers for epigenetic DNA modifications on cytosine”

Molecular target: T1, ERF (Homo sapiens, UniProt P50548 1-548)
T1 sequence: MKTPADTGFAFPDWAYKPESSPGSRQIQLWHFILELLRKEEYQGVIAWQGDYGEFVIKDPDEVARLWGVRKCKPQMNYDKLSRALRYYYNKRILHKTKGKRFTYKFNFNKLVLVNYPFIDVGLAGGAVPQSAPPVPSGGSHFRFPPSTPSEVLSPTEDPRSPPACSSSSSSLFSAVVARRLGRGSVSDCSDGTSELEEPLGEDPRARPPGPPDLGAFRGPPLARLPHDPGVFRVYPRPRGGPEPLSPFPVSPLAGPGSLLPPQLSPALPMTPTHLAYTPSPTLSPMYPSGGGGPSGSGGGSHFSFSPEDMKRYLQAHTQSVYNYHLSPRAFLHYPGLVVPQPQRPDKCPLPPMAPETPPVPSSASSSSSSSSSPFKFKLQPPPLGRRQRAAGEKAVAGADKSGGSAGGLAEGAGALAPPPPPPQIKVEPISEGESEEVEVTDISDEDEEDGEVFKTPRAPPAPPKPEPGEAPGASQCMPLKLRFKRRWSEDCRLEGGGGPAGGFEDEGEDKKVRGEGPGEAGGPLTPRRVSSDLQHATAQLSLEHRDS
Experiment: DAPPL (digital affinity profiling via proximity ligation, sequencing); 10 mM Tris-HCl pH 7.5, 50 mM NaCl, 1 mM DTT, 4% glycerol, room temperature, 30 min; GST-TFs on glutathione beads, 16-mer random dsDNA library, 0.1% formaldehyde crosslink after washing; high values mean tight binding
Conditions: protein: recombinant; tags: N-terminal GST; dsDNA, one strand shown
Method in brief: (§1)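 In yeast, human transcription factors were expressed with a GST fusion, then pulled down on glutathione beads and given DNA barcodes. Pooled with a tag-only sample, they were exposed to 200 nmole of a 16-mer random double-stranded DNA library (Tris/NaCl/DTT/glycerol buffer, room temperature, 30 min), washed, crosslinked with 0.1% formaldehyde, proximity-ligated using BsaI/T4 ligase for 1 h at 37 °C, PCR-amplified and read on an Illumina NextSeq500. Each hexamer's frequency of reads for a factor, divided by the matching frequency for the tag-only sample, gives the binding signal.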

First: CCCCAC
Second: GTATGC
The binding signal of the first is higher: 1.14 fold enrichment (6-mer frequency, TF over GST control) for the first, 1.05 fold enrichment (6-mer frequency, TF over GST control) for the second.

First: TCATTA
Second: TCCCTG
The binding signal of the first is lower: 1.19 fold enrichment (6-mer frequency, TF over GST control) for the first, 1.29 fold enrichment (6-mer frequency, TF over GST control) for the second.

Compared with ACTAAG, ACACCC is higher in binding signal: 1.04 fold enrichment (6-mer frequency, TF over GST control) for the first, 1.17 fold enrichment (6-mer frequency, TF over GST control) for the second.

Going from TCCCGA to CACCTC, the binding signal falls from 1.34 fold enrichment (6-mer frequency, TF over GST control) to 1.21 fold enrichment (6-mer frequency, TF over GST control).

Going from AATTCA to GCCTAT, the binding signal rises from 1.22 fold enrichment (6-mer frequency, TF over GST control) to 1.23 fold enrichment (6-mer frequency, TF over GST control).

First: CACCAT
Second: CTTTCG
The binding signal of the first is lower: 1.12 fold enrichment (6-mer frequency, TF over GST control) for the first, 1.23 fold enrichment (6-mer frequency, TF over GST control) for the second.

Going from GTACAC to CTCGAA, the binding signal rises from 1.15 fold enrichment (6-mer frequency, TF over GST control) to 1.22 fold enrichment (6-mer frequency, TF over GST control).

Compared with CTTACG, TATACC is higher in binding signal: 1.09 fold enrichment (6-mer frequency, TF over GST control) for the first, 1.27 fold enrichment (6-mer frequency, TF over GST control) for the second.

Compared with GGACAT, TAGGAA is higher in binding signal: 1.12 fold enrichment (6-mer frequency, TF over GST control) for the first, 1.17 fold enrichment (6-mer frequency, TF over GST control) for the second.

Going from GATTTC to ACCTCA, the binding signal falls from 1.57 fold enrichment (6-mer frequency, TF over GST control) to 1.23 fold enrichment (6-mer frequency, TF over GST control).

Compared with ACGATA, TGTCCT is higher in binding signal: 1.2 fold enrichment (6-mer frequency, TF over GST control) for the first, 1.5 fold enrichment (6-mer frequency, TF over GST control) for the second.

First: TGCCAT
Second: AATCAT
The binding signal of the first is lower: 1.17 fold enrichment (6-mer frequency, TF over GST control) for the first, 1.18 fold enrichment (6-mer frequency, TF over GST control) for the second.

First: CTCGGC
Second: CAAGCA
The binding signal of the first is higher: 1.34 fold enrichment (6-mer frequency, TF over GST control) for the first, 1.15 fold enrichment (6-mer frequency, TF over GST control) for the second.

First: AAACTG
Second: GCTCAT
The binding signal of the first is lower: 1.03 fold enrichment (6-mer frequency, TF over GST control) for the first, 1.31 fold enrichment (6-mer frequency, TF over GST control) for the second.

Going from ACAAGC to CATCAC, the binding signal rises from 1.15 fold enrichment (6-mer frequency, TF over GST control) to 1.17 fold enrichment (6-mer frequency, TF over GST control).

First: AAGCAC
Second: CCCCTG
The binding signal of the first is lower: 1.19 fold enrichment (6-mer frequency, TF over GST control) for the first, 1.39 fold enrichment (6-mer frequency, TF over GST control) for the second.

First: AACGGC
Second: CCTTTG
The binding signal of the first is lower: 1.2 fold enrichment (6-mer frequency, TF over GST control) for the first, 1.24 fold enrichment (6-mer frequency, TF over GST control) for the second.

Going from CGCCGC to ACACAT, the binding signal rises from 1.2 fold enrichment (6-mer frequency, TF over GST control) to 1.29 fold enrichment (6-mer frequency, TF over GST control).

First: TAAGCC
Second: TGCACG
The binding signal of the first is higher: 1.15 fold enrichment (6-mer frequency, TF over GST control) for the first, 1.11 fold enrichment (6-mer frequency, TF over GST control) for the second.

First: ACCCCA
Second: TGAATG
The binding signal of the first is lower: 1.08 fold enrichment (6-mer frequency, TF over GST control) for the first, 1.14 fold enrichment (6-mer frequency, TF over GST control) for the second.

Molecular target: T2, ETV3L (Homo sapiens, UniProt Q6ZN32 1-361)
T2 sequence: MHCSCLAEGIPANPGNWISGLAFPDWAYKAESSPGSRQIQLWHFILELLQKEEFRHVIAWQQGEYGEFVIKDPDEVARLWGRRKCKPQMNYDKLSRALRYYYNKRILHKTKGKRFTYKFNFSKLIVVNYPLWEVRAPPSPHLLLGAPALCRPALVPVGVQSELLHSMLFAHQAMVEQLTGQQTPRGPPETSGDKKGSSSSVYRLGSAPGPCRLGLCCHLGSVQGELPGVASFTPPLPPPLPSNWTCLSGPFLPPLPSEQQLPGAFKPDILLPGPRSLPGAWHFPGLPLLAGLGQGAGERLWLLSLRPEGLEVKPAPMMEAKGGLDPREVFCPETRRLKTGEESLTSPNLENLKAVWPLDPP
Experiment: as above
Conditions: protein: recombinant; tags: N-terminal GST; dsDNA, one strand shown
Method in brief: as §1

Going from CCCCAC to GTATGC, the binding signal falls from 1.28 fold enrichment (6-mer frequency, TF over GST control) to 1.23 fold enrichment (6-mer frequency, TF over GST control).

First: TCATTA
Second: TCCCTG
The binding signal of the first is lower: 1.08 fold enrichment (6-mer frequency, TF over GST control) for the first, 1.28 fold enrichment (6-mer frequency, TF over GST control) for the second.

First: ACTAAG
Second: ACACCC
The binding signal of the first is lower: 1.12 fold enrichment (6-mer frequency, TF over GST control) for the first, 1.18 fold enrichment (6-mer frequency, TF over GST control) for the second.

Going from TCCCGA to CACCTC, the binding signal falls from 1.21 fold enrichment (6-mer frequency, TF over GST control) to 1.18 fold enrichment (6-mer frequency, TF over GST control).

Going from AATTCA to GCCTAT, the binding signal falls from 1.35 fold enrichment (6-mer frequency, TF over GST control) to 1.28 fold enrichment (6-mer frequency, TF over GST control).

Compared with CACCAT, CTTTCG is higher in binding signal: 1.16 fold enrichment (6-mer frequency, TF over GST control) for the first, 1.29 fold enrichment (6-mer frequency, TF over GST control) for the second.

First: GTACAC
Second: CTCGAA
The binding signal of the first is lower: 1.16 fold enrichment (6-mer frequency, TF over GST control) for the first, 1.24 fold enrichment (6-mer frequency, TF over GST control) for the second.

Going from CTTACG to TATACC, the binding signal rises from 1.05 fold enrichment (6-mer frequency, TF over GST control) to 1.15 fold enrichment (6-mer frequency, TF over GST control).

Going from GGACAT to TAGGAA, the binding signal rises from 1.13 fold enrichment (6-mer frequency, TF over GST control) to 1.15 fold enrichment (6-mer frequency, TF over GST control).

Compared with GATTTC, ACCTCA is lower in binding signal: 1.73 fold enrichment (6-mer frequency, TF over GST control) for the first, 1.29 fold enrichment (6-mer frequency, TF over GST control) for the second.

First: ACGATA
Second: TGTCCT
The binding signal of the first is lower: 1.18 fold enrichment (6-mer frequency, TF over GST control) for the first, 1.58 fold enrichment (6-mer frequency, TF over GST control) for the second.

First: TGCCAT
Second: AATCAT
The binding signal of the first is lower: 1.09 fold enrichment (6-mer frequency, TF over GST control) for the first, 1.18 fold enrichment (6-mer frequency, TF over GST control) for the second.

First: CTCGGC
Second: CAAGCA
The binding signal of the first is higher: 1.26 fold enrichment (6-mer frequency, TF over GST control) for the first, 1.17 fold enrichment (6-mer frequency, TF over GST control) for the second.

First: AAACTG
Second: GCTCAT
The binding signal of the first is lower: 1.08 fold enrichment (6-mer frequency, TF over GST control) for the first, 1.19 fold enrichment (6-mer frequency, TF over GST control) for the second.

Compared with ACAAGC, CATCAC is lower in binding signal: 1.11 fold enrichment (6-mer frequency, TF over GST control) for the first, 1.07 fold enrichment (6-mer frequency, TF over GST control) for the second.

First: AAGCAC
Second: CCCCTG
The binding signal of the first is higher: 1.2 fold enrichment (6-mer frequency, TF over GST control) for the first, 1.13 fold enrichment (6-mer frequency, TF over GST control) for the second.

Compared with AACGGC, CCTTTG is higher in binding signal: 1.23 fold enrichment (6-mer frequency, TF over GST control) for the first, 1.32 fold enrichment (6-mer frequency, TF over GST control) for the second.

Going from CGCCGC to ACACAT, the binding signal rises from 1.18 fold enrichment (6-mer frequency, TF over GST control) to 1.23 fold enrichment (6-mer frequency, TF over GST control).

Compared with TAAGCC, TGCACG is lower in binding signal: 1.2 fold enrichment (6-mer frequency, TF over GST control) for the first, 1.1 fold enrichment (6-mer frequency, TF over GST control) for the second.

First: ACCCCA
Second: TGAATG
The binding signal of the first is lower: 1.09 fold enrichment (6-mer frequency, TF over GST control) for the first, 1.2 fold enrichment (6-mer frequency, TF over GST control) for the second.

Molecular target: T3, ETS2 (Homo sapiens, UniProt P15036 1-469)
T3 sequence: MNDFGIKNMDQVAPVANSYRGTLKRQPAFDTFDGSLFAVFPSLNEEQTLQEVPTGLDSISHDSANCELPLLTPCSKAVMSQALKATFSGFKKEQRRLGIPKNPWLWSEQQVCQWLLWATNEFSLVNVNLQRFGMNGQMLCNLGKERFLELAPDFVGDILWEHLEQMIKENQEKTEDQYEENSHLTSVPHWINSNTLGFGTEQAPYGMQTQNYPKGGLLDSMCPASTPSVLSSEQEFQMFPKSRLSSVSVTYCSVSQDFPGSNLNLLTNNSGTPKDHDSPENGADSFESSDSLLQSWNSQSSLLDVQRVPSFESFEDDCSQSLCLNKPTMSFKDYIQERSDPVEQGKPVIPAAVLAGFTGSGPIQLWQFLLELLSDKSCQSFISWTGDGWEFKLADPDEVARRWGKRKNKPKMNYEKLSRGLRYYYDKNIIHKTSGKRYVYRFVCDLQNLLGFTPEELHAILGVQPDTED
Experiment: as above
Conditions: protein: recombinant; tags: N-terminal GST; dsDNA, one strand shown
Method in brief: as §1

Compared with CCCCAC, GTATGC is higher in binding signal: 1.22 fold enrichment (6-mer frequency, TF over GST control) for the first, 1.24 fold enrichment (6-mer frequency, TF over GST control) for the second.

Going from TCATTA to TCCCTG, the binding signal rises from 1.1 fold enrichment (6-mer frequency, TF over GST control) to 1.21 fold enrichment (6-mer frequency, TF over GST control).

Going from ACTAAG to ACACCC, the binding signal falls from 1.11 fold enrichment (6-mer frequency, TF over GST control) to 1.09 fold enrichment (6-mer frequency, TF over GST control).

Compared with TCCCGA, CACCTC is lower in binding signal: 1.29 fold enrichment (6-mer frequency, TF over GST control) for the first, 1.06 fold enrichment (6-mer frequency, TF over GST control) for the second.

Compared with AATTCA, GCCTAT is lower in binding signal: 1.39 fold enrichment (6-mer frequency, TF over GST control) for the first, 1.09 fold enrichment (6-mer frequency, TF over GST control) for the second.

Going from CACCAT to CTTTCG, the binding signal rises from 1.08 fold enrichment (6-mer frequency, TF over GST control) to 1.32 fold enrichment (6-mer frequency, TF over GST control).

Going from GTACAC to CTCGAA, the binding signal rises from 1.18 fold enrichment (6-mer frequency, TF over GST control) to 1.2 fold enrichment (6-mer frequency, TF over GST control).

Going from CTTACG to TATACC, the binding signal rises from 1.13 fold enrichment (6-mer frequency, TF over GST control) to 1.24 fold enrichment (6-mer frequency, TF over GST control).

Going from GGACAT to TAGGAA, the binding signal rises from 1.18 fold enrichment (6-mer frequency, TF over GST control) to 1.19 fold enrichment (6-mer frequency, TF over GST control).

Compared with GATTTC, ACCTCA is lower in binding signal: 1.79 fold enrichment (6-mer frequency, TF over GST control) for the first, 1.21 fold enrichment (6-mer frequency, TF over GST control) for the second.
